“And” between values parts separate entries of the source, which are not always exact repeats. Equal values may be shown once. Records with an inconclusive call do not appear. The source made the active and inactive calls. Unless noted, calls follow the shape of the dose curve; as a rule, active = well fitted curve in either direction with a large enough effect (not every such curve was filed as active); inconclusive = small, poorly fitted or top-dose-only effect, or another doubt; inactive = flat fitted curve, though single readings scatter.
Assays:
[1] = AP1 Signaling Pathway (AID 357);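 also: ME-180 reporter cells stimulated with EGF at its EC50 level; % is scaled to controls: 0 for no effect and ±100 for the full control effect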
Method in brief: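 Read-out was the 460nm/530nm emission ratio (excitation 405nm) after CCF4 loading for 2.5 hours at room temperature. Cells carried an AP-1-driven beta-lactamase reporter, were stimulated with EC50 EGF plus compound for 5 hours, and AC50 values came from titrations.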

[2] = NFAT Signaling Pathway (AID 444); settings: Jurkat NFAT-bla M1, carbachol, beta-lactamase ratio, 5 h;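 also: carbachol stimulus at about its EC50 of 1 µM final; % is scaled to controls: 0 for no effect and ±100 for the full control effect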
Method in brief: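 Read-out: CCF4 FRET ratio (460 nm/530 nm) after 1 h RT dye loading, used for %activity and AC50 from titration series. Cells: Jurkat NFAT-β-lactamase/M1 line, treated with compound plus 1 uM carbachol for 5 h, 37 °C.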

[3] = Stat Signaling Pathway (AID 446);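 also: ME-180 cervical cancer cells given 40 pM IL-6 alongside compound; SIE-controlled beta-lactamase reporter measured as 460/530 nm FRET emission ratio; % is scaled to controls: 0 for no effect and ±100 for the full control effect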
Method in brief: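 Reporter line: ME-180 cervical carcinoma, SIE-beta-lactamase. Treatment: compound with 40 pM IL-6, 5 hrs, 37 C, in low-serum OPTI-MEM with 10 mM HEPES pH 7.3. Detection: 460/530 nm fluorescence.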

[4] = biological target: Glucocorticoid receptor (Homo sapiens) (UniProt P04150); experiment: GR-GFP Redistribution (AID 450;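 active = compounds whose dose series gives a full or clear partial fitted curve of increased nuclear translocation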; also: potency is read from the fitted curve at half-maximal effect); settings: U2OS GR-GFP nuclear translocation, laser cytometry, 2 h
[5] = biological target: Lysosomal acid glucosylceramidase (Homo sapiens) (UniProt P04062); experiment: Glucocerebrosidase-p2 (AID 348; in the data active = potency below about 10 µM; also: potency is read from the fitted curve at half-maximal effect); settings: purified GBA, blue fluorogenic substrate, 40 min
Method in brief: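 Compounds titrated from 0.6 nM upwards against 0.2 nM enzyme in pH 5.9 citric acid/KH2PO4, taurocholate, tween-20; blue fluorogenic substrate 80 uM, 40 min room temperature, stopped and read Ex 365/Em 440 for AC50.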

[6] = biological target: Mitogen-activated protein kinase 10 (Mus musculus) (UniProt Q61831); experiment: JNK3 AlphaScreen Assay (AID 530);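 also: kinase came from lysate of stimulated human HepG2 cells; signal reports phosphorylation of biotinylated GST-cJun 1-79 at Ser73 with 10 µM ATP; % is scaled to controls: 0 for no effect and ±100 for the full control effect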
Method in brief: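 Compound titrations were preincubated 15 minutes at room temperature with substrate, antibody and pre-activated JNK3-containing HepG2 lysate. Reactions were started with 10 uM ATP and stopped with EDTA-containing bead buffer for AlphaScreen detection.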

[7] = biological target: 3',5'-cyclic-AMP phosphodiesterase 4B (Homo sapiens) (UniProt Q07343); experiment: qHTS Assay for Inhibitors of PDE-IV (AID 607; active = well fitted activation curve with a large enough effect in the main read-out, with a control signal flat, not every such curve was filed as active; also: % of control where 0% means no effect)
Method in brief: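 Cell-based read-out of cAMP via a modified cyclic nucleotide-gated channel and membrane potential dye (535/590 nm) in HEK293 cells expressing PDE4 endogenously. Compounds tested up to 22.9 uM final; 100 uM RO 20-1724 reference.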

[8] = biological target: Cytochrome P450 1A2 (Homo sapiens) (UniProt P05177); experiment: p450-cyp1a2 (AID 410; calls by dose curve; also: potency is read from the fitted curve at half-maximal effect;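 as to activity change, negative = inhibition: -100% = full effect of reference inhibitor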)
Method in brief: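 20nM CYP1A2 with 100uM Luciferin-ME (at Km) in 100mM KPO4; compound preincubated 10 min, NADPH regeneration added, 60 min at room temperature. Luciferin quantified by luminescence after detection reagent; normalized to 57 uM furafylline.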

[9] = biological target: Glucocorticoid receptor (Homo sapiens) (UniProt P04150); experiment: GR-EFC Redistribution (AID 451; calls by dose curve; also: potency is read from the fitted curve at half-maximal effect); settings: CHO-K1 GR-EFC translocation, beta-gal luminescence, 2 h
Method in brief: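 Translocation of GR-ED fusion to nuclear EA restores b-gal, read by luminescence after 1 h room-temperature detection. Engineered CHO-K1 biosensor cells, 1,000/well, exposed 2 h at 37 C to titrations up to 46 uM final.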

[10] = at 17.2 µM (top of the series) unless noted

Chain of 3',5'-cyclic-AMP phosphodiesterase 4B (Homo sapiens) (Q07343 whole entry, looked up): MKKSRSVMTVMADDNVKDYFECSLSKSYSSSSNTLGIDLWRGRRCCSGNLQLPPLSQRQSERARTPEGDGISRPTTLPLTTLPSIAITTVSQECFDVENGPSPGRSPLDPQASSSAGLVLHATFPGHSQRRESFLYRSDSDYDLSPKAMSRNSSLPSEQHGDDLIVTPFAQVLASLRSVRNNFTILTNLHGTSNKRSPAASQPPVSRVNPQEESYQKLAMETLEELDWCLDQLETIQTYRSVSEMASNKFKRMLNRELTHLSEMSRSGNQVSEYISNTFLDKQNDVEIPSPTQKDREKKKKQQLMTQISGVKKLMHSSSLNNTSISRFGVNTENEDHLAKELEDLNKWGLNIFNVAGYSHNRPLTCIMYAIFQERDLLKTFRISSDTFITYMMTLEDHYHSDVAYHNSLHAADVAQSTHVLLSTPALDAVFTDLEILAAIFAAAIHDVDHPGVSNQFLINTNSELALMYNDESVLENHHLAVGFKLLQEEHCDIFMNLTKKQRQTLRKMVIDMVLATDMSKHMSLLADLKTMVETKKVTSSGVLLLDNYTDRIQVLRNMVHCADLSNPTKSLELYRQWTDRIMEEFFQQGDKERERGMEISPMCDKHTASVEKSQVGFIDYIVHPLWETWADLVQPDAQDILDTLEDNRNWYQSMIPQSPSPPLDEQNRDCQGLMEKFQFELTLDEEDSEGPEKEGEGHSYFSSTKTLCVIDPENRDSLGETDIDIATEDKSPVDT
Chain of Glucocorticoid receptor (Homo sapiens) (P04150 whole entry, looked up, the tested form may be a part): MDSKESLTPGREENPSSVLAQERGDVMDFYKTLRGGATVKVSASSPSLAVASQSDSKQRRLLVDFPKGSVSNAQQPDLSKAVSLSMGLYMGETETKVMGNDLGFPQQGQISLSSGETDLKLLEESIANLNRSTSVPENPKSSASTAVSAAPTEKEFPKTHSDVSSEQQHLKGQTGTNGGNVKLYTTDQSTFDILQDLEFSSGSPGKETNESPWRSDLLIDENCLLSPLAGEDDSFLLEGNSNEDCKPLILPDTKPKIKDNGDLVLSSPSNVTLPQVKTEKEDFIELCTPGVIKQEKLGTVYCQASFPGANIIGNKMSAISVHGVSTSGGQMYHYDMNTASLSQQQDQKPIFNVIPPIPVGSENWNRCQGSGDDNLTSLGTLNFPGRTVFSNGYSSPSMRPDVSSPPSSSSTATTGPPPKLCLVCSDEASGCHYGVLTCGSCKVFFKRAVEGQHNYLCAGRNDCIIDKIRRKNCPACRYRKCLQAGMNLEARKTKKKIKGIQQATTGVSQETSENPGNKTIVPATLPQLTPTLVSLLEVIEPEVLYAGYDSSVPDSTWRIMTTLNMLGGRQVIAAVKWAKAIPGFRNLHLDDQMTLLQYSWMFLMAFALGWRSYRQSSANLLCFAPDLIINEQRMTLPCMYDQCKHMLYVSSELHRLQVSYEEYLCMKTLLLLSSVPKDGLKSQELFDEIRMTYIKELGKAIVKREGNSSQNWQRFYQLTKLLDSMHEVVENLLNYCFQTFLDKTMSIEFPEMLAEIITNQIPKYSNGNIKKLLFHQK
Chain of Lysosomal acid glucosylceramidase (Homo sapiens) (P04062 whole entry, looked up): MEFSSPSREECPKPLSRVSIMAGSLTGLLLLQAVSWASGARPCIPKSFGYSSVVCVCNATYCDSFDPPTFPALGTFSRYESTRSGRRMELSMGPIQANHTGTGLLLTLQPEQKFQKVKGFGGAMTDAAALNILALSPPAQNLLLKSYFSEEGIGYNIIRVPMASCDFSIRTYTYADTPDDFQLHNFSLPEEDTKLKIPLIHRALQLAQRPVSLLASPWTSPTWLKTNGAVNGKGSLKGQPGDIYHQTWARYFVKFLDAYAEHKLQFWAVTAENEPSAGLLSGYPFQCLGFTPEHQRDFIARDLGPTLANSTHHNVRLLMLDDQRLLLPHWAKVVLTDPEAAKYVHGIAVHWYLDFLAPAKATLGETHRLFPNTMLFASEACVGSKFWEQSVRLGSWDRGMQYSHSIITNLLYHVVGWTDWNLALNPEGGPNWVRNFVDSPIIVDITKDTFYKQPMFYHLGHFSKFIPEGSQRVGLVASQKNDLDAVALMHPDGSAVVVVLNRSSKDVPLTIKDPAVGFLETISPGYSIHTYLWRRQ
Chain of Cytochrome P450 1A2 (Homo sapiens) (P05177 whole entry, looked up): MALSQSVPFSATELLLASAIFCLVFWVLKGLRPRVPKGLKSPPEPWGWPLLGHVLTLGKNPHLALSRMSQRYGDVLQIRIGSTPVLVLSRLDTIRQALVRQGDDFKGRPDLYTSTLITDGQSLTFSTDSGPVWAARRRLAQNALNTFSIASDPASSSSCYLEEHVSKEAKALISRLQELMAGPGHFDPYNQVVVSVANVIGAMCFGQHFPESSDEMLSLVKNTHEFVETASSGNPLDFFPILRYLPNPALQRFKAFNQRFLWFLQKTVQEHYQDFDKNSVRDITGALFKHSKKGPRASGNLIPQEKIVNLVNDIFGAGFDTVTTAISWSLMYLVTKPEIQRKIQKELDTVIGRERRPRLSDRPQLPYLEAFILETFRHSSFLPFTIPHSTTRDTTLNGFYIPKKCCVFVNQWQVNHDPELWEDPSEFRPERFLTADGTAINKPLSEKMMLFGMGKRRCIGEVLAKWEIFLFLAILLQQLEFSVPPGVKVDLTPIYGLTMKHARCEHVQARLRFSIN

O=C(O)CCCc1ccccc1
inactive: outcome [1] | activity change, negative = inhibition [2, 10] 20.3% | outcome [3] | Potency [4] > 20.6 µM

Cc1ncc(CO)c(CN)c1O
inactive: Potency [5] > 11.4 µM | outcome [1] | activity change, negative = inhibition [2, 10] -0.448% [at 7.69 µM] | outcome [3] | outcome [6] | outcome [7]

O=S1(=O)OC(c2ccc(O)cc2)(c2ccc(O)cc2)c2ccccc21
inactive: Potency [5] > 11.4 µM | outcome [1] | activity change, negative = inhibition [2, 10] 14.9% [at 7.69 µM] | outcome [3] | outcome [6] | outcome [7]

NS(=O)(=O)c1ccc(C(=O)O)cc1
inactive: Potency [5] > 11.4 µM | outcome [1] | Potency [8] | activity change, negative = inhibition ([2]; at 7.69 µM (top of the series)) 7.39% | activity change, negative = inhibition ([2]; at 17.2 µM (top of the series)) 8.44% | outcome [3] | Potency [4] > 46 µM and > 20.6 µM | Potency [9] > 9.22 µM | outcome [6] | outcome [7]

CC(=O)[C@@]1(O)CC[C@H]2[C@@H]3C[C@H](C)C4=CC(=O)C=C[C@]4(C)[C@@]3(F)[C@@H](O)C[C@@]21C
inactive: outcome [1] | activity change, negative = inhibition [2, 10] 9.08% | outcome [3] | Potency [4] > 20.6 µM

C[C@@H]1CCC[C@H](C)N1
inactive: outcome [1] | Potency [8] | activity change, negative = inhibition [2, 10] -5.56% | outcome [3] | Potency [4] > 20.6 µM | Potency [9] > 20.6 µM | outcome [6] | outcome [7]

O=C(O)COC(=O)Cc1ccccc1Nc1c(Cl)cccc1Cl
inactive: outcome [1] | Potency [8] | activity change, negative = inhibition [2, 10] -7.48% | outcome [3] | outcome [6]

CN1C(C)(C)CCCC1(C)C
inactive: outcome [1] | activity change, negative = inhibition ([2]; at 17.2 µM (top of the series)) -4.12% | activity change, negative = inhibition ([2]; at 38 µM (top of the series)) 7.41% | outcome [3] | Potency [4] > 46 µM and > 20.6 µM | Potency [9] > 46 µM and > 20.6 µM | outcome [6] | outcome [7]

CCOC(=O)[C@H](CCc1ccccc1)N[C@@H](C)C(=O)N1CCC[C@H]1C(=O)O
inactive: outcome [1] | Potency [8] | activity change, negative = inhibition [2, 10] 0.851% | outcome [3] | Potency [4] > 20.6 µM | Potency [9] > 20.6 µM | outcome [6] | outcome [7]

CCN(CC)CCc1nc(-c2ccccc2)no1
active: Potency [8] 5.01 µM
inactive: outcome [1] | outcome [3] | Potency [4] > 20.6 µM | Potency [9] > 20.6 µM | outcome [6] | outcome [7]

CCc1cccc(CC)c1NC(=O)CN(CC(=O)O)CC(=O)O
inactive: outcome [1] | Potency [8] | activity change, negative = inhibition [2, 10] -2.21% | outcome [3] | Potency [4] > 20.6 µM | Potency [9] > 20.6 µM | outcome [6] | outcome [7]

OC(CCN1CCCC1)(c1ccccc1)C1CCCCC1 (configuration not stated)
active: activity change, negative = inhibition [2, 10] -89.4%
inactive: outcome [1] | outcome [3] | Potency [4] > 20.6 µM

Cc1c(NC(C)C)c(=O)n(-c2ccccc2)n1C
inactive: outcome [1] | activity change, negative = inhibition [2, 10] -8.51% | outcome [3] | Potency [4] > 20.6 µM | Potency [9] > 20.6 µM | outcome [6] | outcome [7]
active: Potency [8] 0.0398 µM

Cc1cccc(Nc2ccccc2C(=O)O)c1C
active: Potency [8] 5.01 µM
inactive: outcome [1] | activity change, negative = inhibition [2, 10] -4.97% | outcome [3] | Potency [4] > 20.6 µM | Potency [9] > 20.6 µM | outcome [6]

Cn1c(=O)c2c(ncn2CCO)n(C)c1=O
inactive: outcome [1] | Potency [8] | activity change, negative = inhibition [2, 10] -0.574% | outcome [3] | outcome [6] | outcome [7]

CC1CCc2cc(F)cc3c(=O)c(C(=O)O)cn1c23 (configuration not stated)
inactive: outcome [1] | activity change, negative = inhibition [2, 10] 13.1% | outcome [3] | Potency [4] > 20.6 µM

CC(C)=CCC/C(C)=C/CO
inactive: Potency [5] > 11.4 µM | outcome [1] | activity change, negative = inhibition [2, 10] 4.14% [at 7.69 µM] | Potency [4] > 46 µM | Potency [9] > 9.22 µM | outcome [6] | outcome [7]

O=C(O)c1ccccc1C(=O)Nc1ccc(S(=O)(=O)Nc2nccs2)cc1
inactive: outcome [1] | Potency [8] | activity change, negative = inhibition [2, 10] 11.2% | outcome [3] | Potency [4] > 20.6 µM | Potency [9] > 20.6 µM | outcome [6] | outcome [7]

COc1ccc2cc(CCC(C)=O)ccc2c1
active: Potency [8] 0.398 µM
inactive: outcome [1] | activity change, negative = inhibition [2, 10] -1.6% | outcome [3] | Potency [4] > 20.6 µM | Potency [9] > 20.6 µM | outcome [6] | outcome [7]

NCc1ccc(S(N)(=O)=O)cc1
inactive: outcome [1] | Potency [8] | activity change, negative = inhibition [2, 10] -1.12% and 9.4% | outcome [3] | outcome [6] | outcome [7]

C[N+](C)(C)CC[N+]1(C)Cc2c(Cl)c(Cl)c(Cl)c(Cl)c2C1
inactive: Potency [8] | Potency [4] > 46 µM | Potency [9] > 46 µM | outcome [6] | outcome [7]

Reference: PubChem BioAssay (NCATS)
